From PubChem BioAssay
This is a sample that favours compounds with a hit; in the whole collection about 6.7% have one here.
C diff HTS – blocks growth of Clostridium difficile | Clostridium difficile clinical isolate growth, OD600, 24 h; hits give low values | 86,000 compounds, 0.25% hits | AID 1259249 | growth activity, negative = inhibition, % at 16 µg/mL (by protocol);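 active means mean growth activity at or below -80% and every replicate also at or below -80%; inconclusive means mean at or below -80% but some replicate above -80%; inactive means mean growth activity above -80%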;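 further: 0% = DMSO wells and -100% = levofloxacin 16 µg/mL wells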
Pf Dd2 inh – P. falciparum Dd2 growth inhibition | SYBR Green, 72 h; hits give low values | activity change, % at 10 µM | 94,000 compounds, 2.3% hits; in the data active means activity change below about -80%; inconclusive means no clear call, values can overlap the other calls
T cruzi growth-1 – T. cruzi proliferation inhibition. T. cruzi beta-gal in NIH3T3, GalScreen luminescence, 90 h. inhibition, % at 8.34 µM. 77,000 compounds, 5.9% hits. AID 624255;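 active means mean inhibition above about 93%, with at least 55% of replicates each passing it, limit read from the data, passing the limit was not always enough; inconclusive means only one of those two conditions holds; inactive means neither condition holds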
T cruzi growth-2 – inhibitors of T. cruzi proliferation; 5,600 compounds, 72% hits; AID 651739; shares compounds with T cruzi growth-1; inhibition, % at 8.35 µM; T. cruzi beta-gal in NIH3T3, GalScreen luminescence, 90 h;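 active means mean replicate inhibition above about 95% and at least 55% of replicates individually reaching it, limit read from the data; inconclusive means only one of the two criteria is met; inactive means neither criterion is met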
T cruzi growth-3 – inhibitors of T. cruzi proliferation. 5,600 compounds, 21% hits. inhibition, % at 2.09 µM. AID 651740. shares compounds with T cruzi growth-1. T. cruzi beta-gal in NIH3T3, GalScreen luminescence, 90 h;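 active means mean inhibition above about 95%, with at least 55% of replicates also reaching it, limit read from the data; inconclusive means meets just one of the two conditions; inactive means meets neither condition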;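 further: plate controls were neutral control median for no effect and positive control median for full effect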
3T3 cytotox – cytotoxicity in mouse NIH/3T3 fibroblasts | shares compounds with T cruzi growth-1 | AID 651742 | cytotoxicity (signal decrease), % at 8.35 µM | 5,600 compounds, 14% hits | NIH/3T3 viability, CellTiter-Glo ATP luminescence, 90 h;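 active means mean signal decrease across replicates above about 35% based on untreated-well scatter, with enough replicates individually passing, limit read from the data; inconclusive means no rule stated though some were filed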;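 further: 0% = median of neutral control wells and 100% = median of positive control wells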
NIH3T3 tox 2 – cytotoxicity in mouse NIH/3T3 fibroblasts | inhibition, % at 24.9 µM | AID 651744 | NIH/3T3 viability, CellTiter-Glo ATP luminescence, 90 h | shares compounds with T cruzi growth-1 | 5,600 compounds, 56% hits;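 active means mean loss of cell viability signal at or above a set limit, and enough replicates individually reaching it; inconclusive means meets only the mean limit or only the replicate share; inactive means meets neither condition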;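 further: 0% = median of neutral control wells and 100% = median of positive control wells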
* marks the source's active call; other numbers are inactive results; ? = inconclusive; / = no result shown.

SMILES	C diff HTS	Pf Dd2 inh	T cruzi growth-1	T cruzi growth-2	T cruzi growth-3	3T3 cytotox	NIH3T3 tox 2
Cc1ccc(-c2cnc3c(c2)C(=O)N([C@H](C)CO)C[C@@H](C)[C@H](CN(C)C(=O)CN(C)C)O3)cc1	0.8	-30.6	/	/	/	/	/
COC(=O)C[C@H]1C[C@H]2c3cc(NC(=O)Nc4ccc(OC)cc4)ccc3O[C@H]2[C@H](CO)O1	-31.1	-10.1	5.5	/	/	/	/
CCc1cnc(N2[C@H](CO)[C@@H](c3ccccc3)[C@@H]2C#N)s1	7.6	-2.2	2.4	/	/	/	/
CN(C)C(=O)c1cccc(-c2ccc([C@@H]3[C@H](CO)N4CCCCN(C(=O)C5CCCC5)C[C@@H]34)cc2)c1	-8.4	-6.5	63.6	/	/	/	/
CCc1cnc(N2[C@H](C#N)[C@H](c3ccc(C#Cc4ccccc4F)cc3)[C@@H]2CO)s1	6.1	-65.0	97.2*	100.7*	111.8*	-26.8	-11.0
C[C@@H]1CCCCO[C@H](CN(C)Cc2ccccc2)[C@H](C)CN([C@@H](C)CO)C(=O)c2cc(NC(=O)c3ccccc3)ccc2O1	-3.2	-46.6	54.5	/	/	/	/
C[C@@H]1CCCCO[C@H](CN(C)Cc2ccncc2)[C@H](C)CN([C@H](C)CO)C(=O)c2cc(NS(C)(=O)=O)ccc2O1	-2.5	-2.0	7.7	/	/	/	/
CN(C)CC(=O)N1[C@H](C#N)[C@@H](c2ccc(C#CC3CCCC3)cc2)[C@@H]1CO	-3.1	3.8	?	85.4	21.8	3.1	104.6*
O=C(C1CCCC1)N1C[C@@H]2N[C@H](C1)C2c1ccc(-c2ccncc2)cc1 (stereo partly drawn)	-1.8	-1.4	/	/	/	/	/
O=C(c1ccc(F)cc1)N1CCCCN2[C@@H](CO)[C@H](c3ccc(/C=C/c4ccccc4)cc3)[C@@H]2C1	11.6	-15.7	111.7*	95.1*	76.1	59.7*	103.3*
O=C(Nc1ccc(F)cc1)N1CCCCN2[C@H](C1)[C@@H](c1ccc(-c3ccccc3F)cc1)[C@@H]2CO	41.3	27.4	85.4	/	/	/	/
C[C@@H](O)C#Cc1ccc([C@H]2[C@@H](CO)N3CCCCN(C(=O)c4cccc(F)c4)C[C@@H]23)cc1	-1.6	35.3	99.7*	87.7	60.3	2.1	22.1
CS(=O)(=O)N1CC2(C1)[C@@H](c1ccccc1)[C@@H](CO)N2Cc1ccc(F)cc1	4.0	-27.9	/	/	/	/	/
CC(C)C#Cc1cnc2c(c1)C(=O)N([C@H](C)CO)C[C@@H](C)[C@H](CN(C)S(=O)(=O)c1cn(C)cn1)O2	0.5	21.1	-5.7	/	/	/	/
C[C@@H]1CCCCO[C@@H](CN(C)C(=O)Nc2cccc3ccccc23)[C@H](C)CN([C@@H](C)CO)C(=O)c2cc(NC(=O)c3ccccc3)ccc2O1	-1.6	57.2	88.9	/	/	/	/
Cc1cccc(S(=O)(=O)N(C)C[C@H]2OCc3ccccc3-c3c(n(C)c4ccccc34)C(=O)N([C@@H](C)CO)C[C@H]2C)c1	/	-84.5*	98.7*	99.6*	108.5*	-4.8	17.8
C[C@@H]1CN([C@@H](C)CO)S(=O)(=O)c2ccc(-c3ccc(C(=O)N(C)C)cc3)cc2O[C@H]1CN(C)C(=O)C1CC1	/	-20.9	60.3	/	/	/	/
COc1ccc2c3c([nH]c2c1)[C@@H](CO)N(CC1CC1)CC31CCN(C(=O)NC2CCCC2)CC1	25.9	-41.5	/	/	/	/	/
O=C(C1CCOCC1)N1[C@H](CO)[C@@H](c2ccccc2)C12CN(Cc1cccnc1)C2	8.9	3.5	/	/	/	/	/
CC(C)CC#Cc1ccc2c(c1)O[C@@H](CN(C)C)[C@H](C)CN([C@H](C)CO)S2(=O)=O	22.6	-66.1	65.1	/	/	/	/
C[C@H]1CCCCO[C@H](CN(C)C(=O)CCCN(C)C)[C@@H](C)CN([C@@H](C)CO)C(=O)c2cc(NC(=O)Nc3ccc(C(F)(F)F)cc3)ccc2O1	/	-38.0	35.4	/	/	/	/
CC(=O)N1[C@@H]2Cn3c(ccc(C4=CCCC4)c3=O)[C@H]1[C@@H](C(=O)N[C@H](C)c1ccccc1)[C@@H]2CO	-4.2	5.7	-9.3	/	/	/	/
CO[C@H]1CN(C)C(=O)c2ccc(NC(=O)c3cc(C)on3)cc2OC[C@H](C)N(CC2CC2)C[C@@H]1C	/	8.8	-0.4	/	/	/	/
C[C@H]1CN([C@@H](C)CO)C(=O)Cc2cc(NC(=O)Cc3cn(C)c4ccccc34)ccc2O[C@@H]1CN(C)Cc1ccc(-c2ccccc2)cc1	-1.9	-30.3	98.4*	103.3*	81.6	20.2	20.4
C[C@H](CO)N1C[C@H](C)[C@@H](CN(C)C(=O)Cc2ccccn2)Oc2ncc(C#CC3CC3)cc2C1=O	/	1.5	103.9*	61.2	17.1	10.2	35.6*
SMILES	C diff HTS	Pf Dd2 inh	T cruzi growth-1	T cruzi growth-2	T cruzi growth-3	3T3 cytotox	NIH3T3 tox 2
C[C@@H]1CN([C@@H](C)CO)C(=O)Cc2cc(NC(=O)CCCCCC(=O)Nc3ccccc3N)ccc2O[C@H]1CN(C)CC1CC1	2.7	-8.6	/	/	/	/	/
CO[C@@H]1CN(C)C(=O)c2ccc(NC(=O)c3ccc4c(c3)OCO4)cc2OC[C@H](C)N(CC2CC2)C[C@@H]1C	/	-7.5	/	/	/	/	/
C[C@@H]1CN([C@H](C)CO)C(=O)c2cccc(NC(=O)Nc3ccc(C(F)(F)F)cc3)c2O[C@@H]1CN(C)S(=O)(=O)c1cccs1	6.4	-19.3	92.9*	99.3*	46.0	20.0	105.4*
C[C@H](CO)N1C[C@H](C)[C@@H](CN(C)S(=O)(=O)c2cccs2)OCCCC[C@H](C)Oc2ccc(NC(=O)CCCN(C)C)cc2C1=O	0.9	-14.2	44.9	/	/	/	/
O=C(NCC[C@H]1CC[C@@H](NS(=O)(=O)c2cccc(F)c2)[C@H](CO)O1)c1cnccn1	1.3	5.7	-3.8	/	/	/	/
C[C@H]1CN([C@@H](C)CO)C(=O)c2ccccc2-c2ccccc2CO[C@H]1CN(C)C(=O)c1ccncc1	-3.0	23.9	31.2	/	/	/	/
OC[C@H]1Nc2ccc(C#Cc3ccc(F)cc3)cc2[C@H]2[C@@H]1CCN2Cc1nccs1	2.0	-22.4	103.5*	107.4*	101.6*	14.8	105.8*
C[C@H](CO)N1C[C@H](C)[C@H](CN(C)S(=O)(=O)c2cccs2)Oc2c(NC(=O)Nc3ccc(F)cc3)cccc2C1=O	14.5	-29.3	4.0	/	/	/	/
C[C@@H]1CCCCO[C@H](CN(C)C(=O)Nc2cccc3ccccc23)[C@H](C)CN([C@@H](C)CO)C(=O)c2cc(NS(=O)(=O)c3ccc(Cl)cc3)ccc2O1	1.1	-56.5	99.0*	104.4*	101.6*	-11.7	-3.1
C[C@@H]1CCCCO[C@H](CN(C)S(C)(=O)=O)[C@@H](C)CN([C@@H](C)CO)C(=O)c2cc(NC(=O)Nc3cccc4ccccc34)ccc2O1	2.7	-47.2	1.0	/	/	/	/
C[C@@H]1CN([C@@H](C)CO)C(=O)c2cc(NC(=O)CCN3CCOCC3)ccc2O[C@H]1CN(C)Cc1ccc(Cl)c(Cl)c1	2.7	1.3	-14.9	/	/	/	/
C[C@H]1CN([C@@H](C)CO)S(=O)(=O)c2ccc(C#Cc3ccncc3)cc2O[C@H]1CN(C)C	7.2	-30.1	10.1	/	/	/	/
C[C@@H]1CN([C@@H](C)CO)C(=O)c2cc(/C=C/c3ccccc3)cnc2O[C@H]1CN(C)Cc1ccccc1	21.4	-24.6	132.5*	107.0*	108.7*	24.5	103.8*
C[C@H](O)C#Cc1ccc2c(c1)O[C@H](CN(C)C(=O)Nc1ccccc1)[C@@H](C)CN([C@@H](C)CO)S2(=O)=O	0.2	-34.9	70.3	/	/	/	/
C[C@@H]1CN([C@@H](C)CO)S(=O)(=O)c2ccc(-c3ccncc3)cc2O[C@H]1CN(C)Cc1ccccn1	-3.7	-42.8	114.1*	105.3*	102.7*	32.5	36.0*
CN1c2ccc(C#Cc3cccnc3)cc2[C@@H]2[C@@H](CCN2C(=O)C2CCCC2)[C@@H]1CO	12.5	-73.5	/	/	/	/	/
